# Measurements as given in PubChem BioAssay (Tox21).
# Results filed as inconclusive are left out. A number with no mark means an inactive call. Calls of active or inactive are those of the source. The call rests on the fitted dose curve; in most records, active means well fitted cell-killing curve with a large enough effect in the repeat runs; inconclusive means weak or mixed curves, or effect the other way; inactive means flat fitted curve, though single readings scatter. Where a SMILES comes first, the peptide text is derived from it. [ ]: non-standard residue; d: D form. pGlu = O=C1CC[C@@H](C(=O)O)N1
# Test: qHTS assay to identify small molecule antagonists of the constitutive androstane receptor (CAR) signaling pathway - cell viability counter screen (AID 1224837); further: nearly all actives have a fitted effect of over 45% in size
# Settings: HepG2-CYP2B6-hCAR viability, CellTiter-Fluor, 23 h, co-treated with 50 nM CITCO; series mostly up to 92.4 µM
# Excerpt: National Center for Advancing Translational Sciences [NCATS]
# NIH Chemical Genomics Center [NCGC]
# U.S. Environmental Protection Agency [EPA]
# National Institutes of Environmental Health Sciences [NIEHS]
# National Toxicology Program [NTP]
# U.S. Food and Drug Administration [FDA]
# The constitutive androstane receptor (CAR) is a nuclear receptor which regulates multiple drug metabolizing enzymes (DMEs) and transporters. Activating CAR will generally increase the transcription and subsequent translation of CYP2B6 and CYP3A4. These two DMEs represent about 50% of the drug metabolizing potential in the body. When CAR is deactivated, the metabolizing potential in the body will decrease, subsequently increasing the toxicity in the body or lowering the therapeutic potential of a pro-drug. Recently, there have also been studies performed indicating CARs role in energy metabolism and cancer therapy. Therefore, inhibiting CARs activity could have a potential effect on diabetes and cancer. Identifying environmental toxins and compounds which modulate CAR, through the use of the Tox21 10K compound collection, will be an important step in determining the toxicity and potential therapeutic effects these factors will have on the human body. To differentiate true CAR antagonists from cytotoxic substances, the assay is multiplexed with a cell viability assay.
# Tox21 Assay Protocol Summary:
# A double-stable (hCAR and CYP2B6-2.2kb) transfected cell line, derived from human hepatoma (HepG2) cells, was utilized for the duration of the quantitative high-throughput screens. The HepG2-CYP2B6-hCAR cells were dispensed at 2500 cells/4 uL/well in 1536-well white solid bottom plates using a Multidrop Combi. After the assay plates were incubated at 37 C/5% CO2 for 4 hrs, 23 nL of compounds at 15 concentrations (from 5-48 columns) or positive control (from 1 to 4 columns) were transferred to the assay plates using a Pintool station. One uL of CITCO (final concentration = 50 nM) was added, using a Flying Reagent Dispenser, inside each well. After a 23 hr incubation period at 37 C/5% CO2, 1 uL of CellTiter-Fluor reagent was added into each well of the assay plates using a Flying Reagent Dispenser. The fluorescence intensity in the plates was then measured using a ViewLux plate reader.
# On the % scale 0 is the no-effect control and ±100 the full control effect.
Compound,outcome,"activity change, negative = cytotoxicity"
CCCCCCCCCCCCSC,inactive,
CC(N)C12CC3CC(CC(C3)C1)C2 (stereo not given),inactive,
COc1cc(C(=O)OC(COCCC(C)C)CN2CCOCC2)cc(OC)c1OC (stereo not given),inactive,
O=C(O)c1cc(C(=O)O)cc(C(=O)O)c1,inactive,
CCOc1c(N2CCOCC2)cnn(C)c1=O,inactive,
CC(C)(C#N)Nc1nc(Cl)nc(NC2CC2)n1,inactive,
O=C(c1ccccc1)C1(O)CCCCC1,inactive,
CCCCCC(=O)OCCc1ccccc1,inactive,
CCN1CCOCC1,inactive,
C=C(C)C(=O)OCC(O)CO (stereo not given),inactive,
CCCn1cc[n+](C)c1C,inactive,
CCC(C)(CCCC(C)C)OC(C)=O (stereo not given),inactive,
CCCCCCCCCCOc1cc2c(=O)c(C(=O)OCC)c[nH]c2cc1OCC,,5.07% [at 8.39 µM]
CC1=C(C/C=C(\C)CCC[C@H](C)CCC[C@H](C)CCCC(C)C)C(=O)c2ccccc2C1=O,inactive,
CC(C)CCCO,inactive,
O=C(O)CC(C(=O)O)S(=O)(=O)O (stereo not given),inactive,
NC(=O)Cc1cccc2ccccc12,inactive,
Cc1ccc(C(=O)c2ccc(CC(=O)O)n2C)cc1,inactive,
[O-][n+]1cccc(CO)c1,inactive,
NC(=O)N1c2ccccc2CC(=O)c2ccccc21,inactive,

Compound,outcome,"activity change, negative = cytotoxicity"
CC(C)C1CCC(O)CC1 (stereo not given),inactive,
NCCCC[C@H](N[C@@H](CCc1ccccc1)C(=O)O)C(=O)N1CCC[C@H]1C(=O)O,inactive,
Cc1ccc(-c2ccccc2C#N)cc1,inactive,
C=C[Si](OC(C)=O)(OC(C)=O)OC(C)=O,inactive,
CC(CO)(CO)[N+](=O)[O-],inactive,
NC(CCC(=O)O)C(=O)O (stereo not given),inactive,
CCOC(=O)C1=NOC(c2ccccc2)(c2ccccc2)C1,inactive,
COC(=O)C1=C(C)NC(C)=C(C(=O)OC(C)C)C1c1cccc2nonc12 (stereo not given),inactive,
Cc1ccc(C(=O)c2ccccc2)cc1,inactive,
CN1CCN(c2cc3c(nn2)Oc2ccccc2N3C)CC1,,-0.71% [at 19 µM]
O=S(=O)(O)c1cccc2ccccc12,inactive,
CN1[C@@H]2CC[C@H]1CC(OC(=O)C(O)c1ccccc1)C2 (stereo not given in full),inactive,
CCC(=O)OCc1ccccc1,inactive,
CCOc1ccccc1OCC,inactive,
C=CCCCCCCCCC(=O)OCC,inactive,
c1ccc2sc(SN3CCOCC3)nc2c1,inactive,
CC(C)c1ccc2ncccc2c1,inactive,
CCNC(=O)[C@@H]1CCCN1C(=O)[C@H](CCCN=C(N)N)NC(=O)[C@H](CC(C)C)NC(=O)CNC(=O)[C@H](Cc1ccc(O)cc1)NC(=O)[C@H](CO)NC(=O)[C@H](Cc1c[nH]c2ccccc12)NC(=O)[C@H](Cc1cnc[nH]1)NC(=O)[C@@H]1CCC(=O)N1 ([pGlu]HWSYGLRP-NHEt),inactive,
Clc1cc(Cl)c(Cl)nc1Cl,inactive,
CCO[Si](OCC)(OCC)c1ccccc1,inactive,
